Experimental data published in PubChem BioAssay AID1159580 (chemical genetic matrix, 2015).
“And” between values parts separate entries of the source, which are not always exact repeats. Identical values can stand only once. The campaign covered roughly 5,500 compounds. About 2,000 (36%) were called active. About 18% were inconclusive and are not listed. No stated cut-off is given here; in the data, active means normalized growth mostly below about 0.91 (no sharp cut-off); inconclusive means no clear call, values can overlap the other calls; inactive means mostly above about 0.92. Some of the results follow. More than one record can exist for a structure, and the calls need not agree.

Experiment: chemical genetic growth profiling, strain panel (AID 1159580);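 further: tested at 20 µM; growth read once vehicle control cultures reached saturation at 30 °C; 1 = growth at the plate median or of vehicle wells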
Conditions: growth OD
[1] = S. cerevisiae deletion strains, locus YAL013W, strain DEP1, stronger effect = lower value
[2] = S. cerevisiae deletion strains, locus YAL040C, strain CLN3, stronger effect = lower value
[3] = S. cerevisiae deletion strains, locus YDR363W, strain ESC2, stronger effect = lower value
[4] = S. cerevisiae deletion strains, locus YER002W, strain NOP16, stronger effect = lower value
[5] = S. cerevisiae deletion strains, locus YJR075W, strain HOC1, stronger effect = lower value
[6] = S. cerevisiae deletion strains, locus YMR307W, strain GAS1, stronger effect = lower value
[7] = S. cerevisiae deletion strains, locus YNL153C, strain GIM3, stronger effect = lower value
[8] = S. cerevisiae deletion strains, locus YNL175C, strain NOP13, stronger effect = lower value
[9] = S. cerevisiae deletion strains, locus YNL197C, strain WHI3, stronger effect = lower value
[10] = S. cerevisiae deletion strains, locus YNL224C, strain SQS1, stronger effect = lower value
[11] = S. cerevisiae deletion strains, locus YOR083W, strain WHI5 (second series), stronger effect = lower value
[12] = S. cerevisiae deletion strains, locus YPL055C, strain LGE1, stronger effect = lower value

Measured: normalized growth

CSc1ccc2c(c1)C(N1CCN(C)CC1)Cc1ccccc1S2 (centres undefined)
active: S. cerevisiae deletion strains, locus YBR021W, strain FUR4, stronger effect = lower value 0.364 | S. cerevisiae deletion strains, locus YCL061C, strain MRC1 (second series), stronger effect = lower value 0.532 | S. cerevisiae deletion strains, locus YDL035C, strain GPR1, stronger effect = lower value 0.755 | S. cerevisiae deletion strains, locus YDL074C, strain BRE1, stronger effect = lower value 0.584 | S. cerevisiae deletion strains, locus YDL101C, strain DUN1, stronger effect = lower value 0.537 | S. cerevisiae deletion strains, locus YDL134C, strain PPH21, stronger effect = lower value 0.631 | S. cerevisiae deletion strains, locus YDL192W, strain arf1, stronger effect = lower value 0.102 | S. cerevisiae deletion strains, locus YDR162C, strain NBP2, stronger effect = lower value 0.139 | S. cerevisiae deletion strains, locus YDR318W, strain mcm21, stronger effect = lower value 0.807 | S. cerevisiae deletion strains, locus YDR388W, stronger effect = lower value 0.659 | S. cerevisiae deletion strains, locus YDR502C, strain sam2, stronger effect = lower value 0.859 | S. cerevisiae deletion strains, locus YGL086W, strain mad1, stronger effect = lower value 0.741 | S. cerevisiae deletion strains, locus YGL248W, strain PDE1, stronger effect = lower value 0.712 | S. cerevisiae deletion strains, locus YGR078C, strain PAC10, stronger effect = lower value 0.833 | S. cerevisiae deletion strains, locus YGR135W, strain pre9, stronger effect = lower value 0.753 | S. cerevisiae deletion strains, locus YGR229C, strain SMI1, stronger effect = lower value 0.142 | S. cerevisiae deletion strains, locus YGR252W, strain gcn5, stronger effect = lower value 0.254 | S. cerevisiae deletion strains, locus YHR030C, strain SLT2, stronger effect = lower value 0.655 | S. cerevisiae deletion strains, locus YHR079C, strain IRE1 (second series), stronger effect = lower value 0.911 | S. cerevisiae deletion strains, locus YIL066C, strain RNR3, stronger effect = lower value 0.759 | S. cerevisiae deletion strains, locus YIL073C, strain SPO22, stronger effect = lower value 0.437 | S. cerevisiae deletion strains, locus YJL095W, strain BCK1, stronger effect = lower value 0.537 | S. cerevisiae deletion strains, locus YJL187C, strain SWE1 (second series), stronger effect = lower value 0.658 | [5] 0.834 | S. cerevisiae deletion strains, locus YKL190W, strain CNB1, stronger effect = lower value 0.657 | S. cerevisiae deletion strains, locus YKR001C, strain vps1, stronger effect = lower value 0.0823 | S. cerevisiae deletion strains, locus YLR039C, strain RIC1, stronger effect = lower value 1.54 [resistant] | S. cerevisiae deletion strains, locus YLR058C, strain SHM2, stronger effect = lower value 0.77 | S. cerevisiae deletion strains, locus YLR262C, strain YPT6, stronger effect = lower value 1.56 [resistant] | S. cerevisiae deletion strains, locus YLR342W, strain FKS1 (second series), stronger effect = lower value 0.2 | S. cerevisiae deletion strains, locus YLR418C, strain cdc73, stronger effect = lower value 0.575 | S. cerevisiae deletion strains, locus YML032C, strain rad52, stronger effect = lower value 0.894 | S. cerevisiae deletion strains, locus YMR223W, strain ubp8, stronger effect = lower value 0.779 | [7] 0.747 | S. cerevisiae deletion strains, locus YNL233W, strain BNI4, stronger effect = lower value 0.696 | S. cerevisiae deletion strains, locus YNL307C, strain MCK1, stronger effect = lower value 0.791 | S. cerevisiae deletion strains, locus YNL322C, strain KRE1, stronger effect = lower value 0.773 | S. cerevisiae deletion strains, locus YNR052C, strain pop2, stronger effect = lower value 0.705 | S. cerevisiae deletion strains, locus YOL006C, strain TOP1, stronger effect = lower value 0.413 | S. cerevisiae deletion strains, locus YOR061W, strain CKA2, stronger effect = lower value 0.122 | [11] 0.745 | S. cerevisiae deletion strains, locus YOR184W, strain ser1, stronger effect = lower value 0.82 | [12] 0.596 and 0.806 | S. cerevisiae deletion strains, locus YPR163C, strain tif3, stronger effect = lower value 0.0814 | S. cerevisiae deletion strains, strain wtn01, stronger effect = lower value 0.717 | S. cerevisiae strains, strain wild type, stronger effect = lower value 0.698
0.514 (active) and 0.999 (inactive): [6]
0.771 (active) and 1.09 (inactive): S. cerevisiae deletion strains, locus YNL128W, strain TEP1, stronger effect = lower value
inactive: [1] 0.916 | [2] 1 | S. cerevisiae deletion strains, locus YBR229C, strain ROT2, stronger effect = lower value 1.01 | S. cerevisiae deletion strains, locus YCL029C, strain bik1, stronger effect = lower value 0.987 | S. cerevisiae deletion strains, locus YDL185W, strain tfp1, stronger effect = lower value 1.01 | S. cerevisiae deletion strains, locus YDR101C, strain arx1, stronger effect = lower value 0.929 | S. cerevisiae deletion strains, locus YDR150W, strain NUM1, stronger effect = lower value 1 | [3] 0.889 | S. cerevisiae deletion strains, locus YEL061C, strain CIN8, stronger effect = lower value 0.975 | [4] 1.07 | S. cerevisiae deletion strains, locus YER110C, stronger effect = lower value 0.976 | S. cerevisiae deletion strains, locus YER155C, strain BEM2, stronger effect = lower value 1.02 | S. cerevisiae deletion strains, locus YER167W, strain BCK2, stronger effect = lower value 0.937 | S. cerevisiae deletion strains, locus YGL078C, strain dbp3, stronger effect = lower value 0.991 | S. cerevisiae deletion strains, locus YHR094C, strain hxt1, stronger effect = lower value 0.993 | S. cerevisiae deletion strains, locus YHR129C, strain ARP1, stronger effect = lower value 0.99 | S. cerevisiae deletion strains, locus YHR200W, strain rpn10, stronger effect = lower value 0.959 | S. cerevisiae deletion strains, locus YIL125W, strain kgd1, stronger effect = lower value 0.977 | S. cerevisiae deletion strains, locus YIR030C, strain dcg1, stronger effect = lower value 0.958 | S. cerevisiae deletion strains, locus YJL134W, strain LCB3, stronger effect = lower value 1.01 | S. cerevisiae deletion strains, locus YJL168C, strain set2, stronger effect = lower value 0.947 | S. cerevisiae deletion strains, locus YJR043C, strain POL32, stronger effect = lower value 0.92 | S. cerevisiae deletion strains, locus YKL009W, strain mrt4, stronger effect = lower value 0.962 | S. cerevisiae deletion strains, locus YKL068W, stronger effect = lower value 0.999 | S. cerevisiae deletion strains, locus YKL085W, strain MDH1 (second series), stronger effect = lower value 0.987 | S. cerevisiae deletion strains, locus YKL085W, strain MDH1, stronger effect = lower value 0.987 | S. cerevisiae deletion strains, locus YLR102C, strain apc9, stronger effect = lower value 0.987 | S. cerevisiae deletion strains, locus YLR268W, strain sec22, stronger effect = lower value 0.901 | S. cerevisiae deletion strains, locus YLR330W, strain CHS5, stronger effect = lower value 0.994 | S. cerevisiae deletion strains, locus YML124C, strain tub3, stronger effect = lower value 0.995 | S. cerevisiae deletion strains, locus YMR078C, strain ctf18, stronger effect = lower value 0.993 | S. cerevisiae deletion strains, locus YMR263W, strain SAP30, stronger effect = lower value 0.917 | S. cerevisiae deletion strains, locus YNL067W, strain RPL9B, stronger effect = lower value 0.914 | [8] 1.02 | [9] 1.06 | [10] 1.01 | S. cerevisiae deletion strains, locus YNL250W, strain rad50, stronger effect = lower value 1.01 | S. cerevisiae deletion strains, locus YNL271C, strain bni1, stronger effect = lower value 0.977 | S. cerevisiae deletion strains, locus YNL298W, strain CLA4, stronger effect = lower value 0.979 | S. cerevisiae deletion strains, locus YOL012C, strain htz1 0.27 | S. cerevisiae deletion strains, locus YOL147C, strain pex11, stronger effect = lower value 0.944 | S. cerevisiae deletion strains, locus YOR069W, strain VPS5, stronger effect = lower value 1 | S. cerevisiae deletion strains, locus YOR136W, strain idh2, stronger effect = lower value 0.938 | S. cerevisiae deletion strains, locus YOR144C, strain elg1, stronger effect = lower value 1.01 | S. cerevisiae deletion strains, locus YOR316C, strain cot1, stronger effect = lower value 0.986 | S. cerevisiae deletion strains, locus YPL241C, strain CIN2, stronger effect = lower value 0.996 | S. cerevisiae deletion strains, locus YPR119W, strain clb2, stronger effect = lower value 0.988 | S. cerevisiae deletion strains, locus YPR141C, strain kar3, stronger effect = lower value 0.998 | S. cerevisiae deletion strains, locus YPR167C, strain met16, stronger effect = lower value 0.986

CN1CCN(C2Cc3ccccc3Sc3ccc(Cl)cc32)CC1 (centres undefined)
active: [1] 0.883 | [5] 0.881 | [7] 0.587 | [11] 0.668
inactive: [2] 1 | [3] 0.897 | [4] 1.04 | [6] 1.01 | [8] 0.915 | [9] 0.989 | [10] 1.01 | [12] 0.923
